Source: PubChem BioAssay (NCI)
This is part of a sample that, as a whole, favours compounds with a hit. Of some 83,000 tested, about 20% had one in any assay.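 How to read the values: 0–100, growth inhibition (40 = 60% inhibited); 0, no net growth; -100 to 0, cell death (-40 = 40% of starting cells died; -100 = all dead).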 Unmarked numbers belong to inactive results. The source made the active and inactive calls. The calls were made as follows: active = growth percent below 10; inactive = the rest.

Tested on: MDA-MB-468 breast
Test: NCI-60 one-dose screen, 48 h (100 = growth as untreated, 0 = no growth, -100 = all killed)
Details: 10 µM unless noted

`CN(C)c1ccc(/C=C/c2nccc3ccccc23)cc1` was tested, and the growth was -1.08% (active).
For `CCc1c2c(nc3ccc(OC(=O)NCc4ccc(B5OC(C)(C)C(C)(C)O5)cc4)cc13)-c1cc3c(c(=O)n1C2)COC(=O)[C@]3(O)CC`, the growth was -33.9% (active).
For `Cc1cccc2c(=O)c3c(sc12)c(NCCCN)nc1ccccc13`, the growth was -38.5% (active).
`COc1cc2cc(Oc3ccc(NC(=O)Nc4ccc(Cl)c(C(F)(F)F)c4)cc3)c(C)nc2cc1OC` was tested, and the growth was -42.7% (active).
`O=c1ccc2nc(C(F)(F)F)nn(-c3ccccc3)c-2c1` was tested, and the growth was -73.5% (active).
For `CC(=O)c1cc(C(=O)c2ccc3c(c2)Sc2ccccc2N3)n2ccccc12`, the growth was 3.96% (active).
`COc1ccc(C(C#N)=C2C=CC(=NO)C=C2)cc1` was tested, and the growth was -7.26% (active).
With `CCCCC/C=C/C/C=C/CCCCCCCC1=NC(C)(C)CN1C(C)C` the growth was -42.8% (active).
With `N=C(N)c1ccc(-c2ccc(-c3ccc4ccccc4c3)s2)s1` the growth was -16.3% (active).
`O=C(Nc1ccc(Br)cc1F)c1cc(Cl)ccc1O` was tested, and the growth was -14.5% (active).
In the case of `COc1ccc(-c2[nH]ncc2-c2cc3c(c(OC)c2)OCC(=O)N3)cc1`, the growth is reported as -6.47% (active).

Point of comparison: `O=C1/C(=C/c2ccccc2)COc2ccc(O)cc21`, growth 87.8%. Against it:
- CCOC(=O)c1c2c(n3ccc(C)cc13)C(=O)c1ccccc1C2=O — higher, 102%
- O=c1oc2c(cnc3ccccc32)cc1-c1cccc(Cl)c1 — higher, 104%
- CCSc1nnc2c3cc(Br)ccc3n(C)c2n1 — higher, 115%
- CNc1nc2ncc(-c3c(C)noc3C)cc2n1Cc1ccccc1 — lower, 34.7%
- COc1cc(/C(C#N)=C/c2nc3c(N4CCOCC4)nc(Cl)nc3n2C)cc(OC)c1OC — lower, 15%
- C=C(C)[C@@H]1CC[C@]2(C=O)CC[C@]3(C)[C@H](CC[C@@H]4[C@@]5(C)C/C(=C/c6cccnc6)C(=O)C(C)(C)[C@@H]5CC[C@]43C)[C@@H]12 — lower, 80.4%
- CCc1c2cc(Cl)ccc2n2cc(Cc3ccccc3)[nH]c(=O)c12 — higher, 115%
- O=C(N/N=C/c1ccccc1O)c1ccccc1 — lower, 12.1%
- C/C(=N\Nc1ccccc1)c1ccc(NC2=CC(=O)c3ccccc3C2=O)cc1 — lower, 35.7%
- COc1cc2c(C#N)n3c(c2cc1OC)C(=O)C(c1ccccc1)Oc1ccccc1-3 (stereo not given) — lower, 74.5%
- CN(CCc1ccccn1)c1ccccc1 — higher, 113%
- Cn1cc(-c2cnn3c(N)c(Br)c([C@@H]4CCCNC4)nc23)cn1 — lower, 67.5%
- Cn1cc(-c2cc3ncnc(Nc4ccc(CC(=O)Nc5cc(C(C)(C)C)on5)cc4)c3s2)cn1 — lower, 31.5%
- O=C(Cc1ccc(/C=C/C(=O)c2ncc[nH]2)cc1)Nc1cc(C(F)(F)F)cc(C(F)(F)F)c1 — lower, 65.3%
- O=c1oc2c(Br)cc(Br)cc2cc1-c1cc(-c2ccc(-c3cc(-c4cc5cc(Br)cc(Br)c5oc4=O)nc(-c4cc5cc(Br)cc(Br)c5oc4=O)c3)cc2)cc(-c2cc3cc(Br)cc(Br)c3oc2=O)n1 — higher, 117%
- COc1ccc(/C=C2\CN(Cc3cn(CCCNc4ccnc5cc(Cl)ccc45)nn3)C/C(=C\c3ccc(OC)cc3)C2=O)cc1 — lower, 57.5%
- COc1ccc(C2C=C(c3ccc(OC)c(OC)c3)N=C3SC=C(C)N32)c(Br)c1 (stereo not given) — higher, 95.9%
- CCN1C(=O)N(CC)C2C1NN=c1s/c(=C\c3ccccc3F)c(=O)n12 (stereo not given) — lower, 10.9%
- CC(=O)C[n+]1ccccc1Sc1ccc(Cl)cc1 — higher, 97.3%
- Cc1[nH]n(C(N)=S)c(=O)c1N=Nc1ccc(S(=O)(=O)Nc2ccncn2)cc1 — lower, 86.4%
- CCN1CCN(CC(=O)Nc2nc3ccc(NCc4ccc(Cl)cc4)cc3s2)CC1 — lower, 47.8%
- O=C(Nc1nc(-c2ccc(Br)cc2)cs1)c1cc(-c2ccc(Br)cc2)nc2ccc(Cl)cc12 — higher, 102%
- C#CCn1cnc2c(Nc3cccc(NC(=O)CCl)c3)ncnc21 — lower, 23.5%
- O=C(N/N=C\c1ccccc1O)C1CC1 — higher, 102%
- OC[C@@H](O)C(O[C@@H]1O[C@H](CO)[C@H](O)[C@H](O)[C@H]1O)[C@H](O)[C@@H](O)CO (stereo not given in full) — higher, 94.7%
- C1=C(c2ccccc2)c2ccccc2C1 — higher, 100%
- Cc1nc(-c2ccccc2)cc2c(O)c(C(=O)N/N=C/c3ccc(N(C)C)cc3)[nH]c(=O)c12 — lower, 77.6%
- CCN(CC)CCCC(C)Nc1c(C)cnc2cc(Cl)c(C)cc12 (stereo not given) — higher, 99.7%
